Data as given in the supplement of paper PMC10849652.
Targets with a hit are over-represented here; the source holds about 8,800 in all. About 0.5% of all pairs of compound and target were hits.

compound: CCCS(=O)(=O)Nc1ccc(F)c(C(=O)c2c[nH]c3ncc(-c4ccc(Cl)cc4)cc23)c1F [vemurafenib]; assay: log2 fold change, soluble protein after heating vs DMSO (PISA); higher = thermal stabilisation; K562 lysate, 10 uM; active = over 0.2 and 3.5 SD of the protein, either way, in both replicates (recomputed)
Summary of the method: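 To prepare the extract, K562 pellets were dounce-homogenised in PBS pH 7.4 with 1 mM MgCl2, giving crude material at 1 mg/mL protein. This was treated with 10 μM compound for 30 min, then heated in aliquots for 3 min over 48°C-58°C before pooling and addition of NP-40 to 0.5% at 4°C. Centrifugation at 21,000xg for 90 min left soluble protein in the supernatant, which TMTpro 16plex LC-MS/MS quantified with equalised channel sums. Results are log-two fold changes in thermal stability compared with solvent controls, from duplicates.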

Chain of UniProt P0CAP2 (P0CAP2 whole entry, looked up): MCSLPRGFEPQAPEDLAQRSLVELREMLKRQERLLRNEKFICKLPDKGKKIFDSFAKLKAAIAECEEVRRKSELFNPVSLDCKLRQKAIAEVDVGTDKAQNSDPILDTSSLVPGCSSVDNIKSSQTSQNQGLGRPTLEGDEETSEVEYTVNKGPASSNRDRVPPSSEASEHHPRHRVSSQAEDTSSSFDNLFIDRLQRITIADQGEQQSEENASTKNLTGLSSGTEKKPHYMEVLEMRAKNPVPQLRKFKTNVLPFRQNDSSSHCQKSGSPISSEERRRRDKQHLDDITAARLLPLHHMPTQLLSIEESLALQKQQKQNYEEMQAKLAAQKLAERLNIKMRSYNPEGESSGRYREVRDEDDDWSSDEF
Chain of UniProt Q9UHX1 (Q9UHX1 whole entry, looked up): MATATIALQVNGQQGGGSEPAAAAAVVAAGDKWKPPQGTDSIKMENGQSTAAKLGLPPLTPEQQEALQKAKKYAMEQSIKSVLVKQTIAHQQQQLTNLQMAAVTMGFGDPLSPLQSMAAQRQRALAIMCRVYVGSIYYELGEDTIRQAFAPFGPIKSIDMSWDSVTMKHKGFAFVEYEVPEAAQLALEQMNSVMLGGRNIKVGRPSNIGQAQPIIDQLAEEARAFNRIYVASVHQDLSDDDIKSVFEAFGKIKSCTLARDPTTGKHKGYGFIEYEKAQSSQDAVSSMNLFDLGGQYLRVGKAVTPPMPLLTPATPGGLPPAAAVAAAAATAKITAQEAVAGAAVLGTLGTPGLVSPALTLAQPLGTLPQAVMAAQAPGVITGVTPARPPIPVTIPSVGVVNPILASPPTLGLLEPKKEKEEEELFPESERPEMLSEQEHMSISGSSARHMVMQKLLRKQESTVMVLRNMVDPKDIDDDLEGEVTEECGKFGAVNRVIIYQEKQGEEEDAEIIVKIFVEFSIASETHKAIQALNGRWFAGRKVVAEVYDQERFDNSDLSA
Chain of UniProt Q9H3S7 (Q9H3S7 whole entry, looked up): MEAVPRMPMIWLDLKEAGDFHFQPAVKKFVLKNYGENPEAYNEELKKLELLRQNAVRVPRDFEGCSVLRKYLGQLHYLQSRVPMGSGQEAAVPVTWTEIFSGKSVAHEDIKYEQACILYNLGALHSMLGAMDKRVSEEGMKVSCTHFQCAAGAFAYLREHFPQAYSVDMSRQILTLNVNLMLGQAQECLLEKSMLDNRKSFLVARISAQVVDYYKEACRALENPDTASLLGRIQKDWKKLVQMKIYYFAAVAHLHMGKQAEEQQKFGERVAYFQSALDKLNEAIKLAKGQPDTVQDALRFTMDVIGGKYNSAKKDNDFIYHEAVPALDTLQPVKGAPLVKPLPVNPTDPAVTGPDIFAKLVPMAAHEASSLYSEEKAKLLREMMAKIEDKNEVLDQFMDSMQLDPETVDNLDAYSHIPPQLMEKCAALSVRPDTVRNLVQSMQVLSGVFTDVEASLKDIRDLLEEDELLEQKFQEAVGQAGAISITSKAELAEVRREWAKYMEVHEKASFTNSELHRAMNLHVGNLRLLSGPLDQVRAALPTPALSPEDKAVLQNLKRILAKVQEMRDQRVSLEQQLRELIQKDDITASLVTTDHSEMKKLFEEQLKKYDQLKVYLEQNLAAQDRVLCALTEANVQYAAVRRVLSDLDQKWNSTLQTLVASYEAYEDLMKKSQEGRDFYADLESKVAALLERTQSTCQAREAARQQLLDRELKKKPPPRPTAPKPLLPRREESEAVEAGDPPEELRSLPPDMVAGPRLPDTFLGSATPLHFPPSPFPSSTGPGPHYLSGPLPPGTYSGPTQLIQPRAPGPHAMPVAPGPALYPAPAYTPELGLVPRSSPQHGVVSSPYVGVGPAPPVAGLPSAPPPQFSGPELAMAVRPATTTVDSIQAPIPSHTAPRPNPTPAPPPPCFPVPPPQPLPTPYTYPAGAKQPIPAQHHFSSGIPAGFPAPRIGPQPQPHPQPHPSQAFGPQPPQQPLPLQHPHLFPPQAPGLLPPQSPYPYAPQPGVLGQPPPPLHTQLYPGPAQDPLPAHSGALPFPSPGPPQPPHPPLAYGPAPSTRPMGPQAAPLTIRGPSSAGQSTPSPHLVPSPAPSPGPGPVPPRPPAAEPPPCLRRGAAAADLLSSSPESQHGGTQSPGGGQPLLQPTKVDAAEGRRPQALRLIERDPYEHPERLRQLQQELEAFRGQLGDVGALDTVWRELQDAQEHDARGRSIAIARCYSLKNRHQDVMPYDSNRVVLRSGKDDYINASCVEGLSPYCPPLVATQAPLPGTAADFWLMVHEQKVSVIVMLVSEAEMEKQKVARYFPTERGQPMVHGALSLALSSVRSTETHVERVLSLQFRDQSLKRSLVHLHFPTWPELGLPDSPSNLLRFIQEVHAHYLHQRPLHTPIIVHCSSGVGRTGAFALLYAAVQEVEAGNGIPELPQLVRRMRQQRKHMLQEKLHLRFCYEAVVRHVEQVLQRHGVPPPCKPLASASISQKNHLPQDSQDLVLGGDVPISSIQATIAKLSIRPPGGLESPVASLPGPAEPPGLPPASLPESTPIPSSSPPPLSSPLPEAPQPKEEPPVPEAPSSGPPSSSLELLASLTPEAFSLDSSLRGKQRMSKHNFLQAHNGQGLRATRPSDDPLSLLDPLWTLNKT
Chain of UniProt P31323 (P31323 whole entry, looked up): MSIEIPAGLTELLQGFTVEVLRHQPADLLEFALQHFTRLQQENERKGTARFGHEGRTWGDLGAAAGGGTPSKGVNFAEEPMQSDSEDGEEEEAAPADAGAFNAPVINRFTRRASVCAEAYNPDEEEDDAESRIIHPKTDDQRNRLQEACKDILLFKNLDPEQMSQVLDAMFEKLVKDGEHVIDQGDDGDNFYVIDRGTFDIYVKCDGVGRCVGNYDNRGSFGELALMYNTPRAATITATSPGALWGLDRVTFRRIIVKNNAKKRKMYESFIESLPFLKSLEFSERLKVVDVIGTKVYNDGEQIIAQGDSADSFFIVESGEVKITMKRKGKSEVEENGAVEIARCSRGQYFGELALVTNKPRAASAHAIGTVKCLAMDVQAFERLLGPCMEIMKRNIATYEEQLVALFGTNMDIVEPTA
Chain of UniProt P14314 (P14314 whole entry, looked up): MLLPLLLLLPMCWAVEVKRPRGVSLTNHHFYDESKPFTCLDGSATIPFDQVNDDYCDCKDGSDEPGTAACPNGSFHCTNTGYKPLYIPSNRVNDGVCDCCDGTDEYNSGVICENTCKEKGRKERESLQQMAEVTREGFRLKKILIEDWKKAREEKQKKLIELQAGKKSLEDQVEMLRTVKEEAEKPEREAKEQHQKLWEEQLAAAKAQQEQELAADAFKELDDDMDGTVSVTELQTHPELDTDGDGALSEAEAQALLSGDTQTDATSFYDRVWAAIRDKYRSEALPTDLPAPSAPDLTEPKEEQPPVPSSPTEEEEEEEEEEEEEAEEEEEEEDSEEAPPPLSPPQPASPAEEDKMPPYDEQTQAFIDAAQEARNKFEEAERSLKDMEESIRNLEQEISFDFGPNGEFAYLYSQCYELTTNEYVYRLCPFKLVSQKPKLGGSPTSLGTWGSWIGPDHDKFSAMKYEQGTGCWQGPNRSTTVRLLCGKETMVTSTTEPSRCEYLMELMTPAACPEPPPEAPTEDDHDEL
Chain of UniProt Q9HBH1 (Q9HBH1 whole entry, looked up): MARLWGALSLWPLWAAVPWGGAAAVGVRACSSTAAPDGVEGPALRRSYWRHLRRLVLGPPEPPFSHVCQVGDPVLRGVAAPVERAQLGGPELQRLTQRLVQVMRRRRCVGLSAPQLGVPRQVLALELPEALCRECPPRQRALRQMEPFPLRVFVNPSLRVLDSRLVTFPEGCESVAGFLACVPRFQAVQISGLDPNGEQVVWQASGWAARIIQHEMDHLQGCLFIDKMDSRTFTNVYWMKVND
Chain of UniProt O00459 (O00459 whole entry, looked up): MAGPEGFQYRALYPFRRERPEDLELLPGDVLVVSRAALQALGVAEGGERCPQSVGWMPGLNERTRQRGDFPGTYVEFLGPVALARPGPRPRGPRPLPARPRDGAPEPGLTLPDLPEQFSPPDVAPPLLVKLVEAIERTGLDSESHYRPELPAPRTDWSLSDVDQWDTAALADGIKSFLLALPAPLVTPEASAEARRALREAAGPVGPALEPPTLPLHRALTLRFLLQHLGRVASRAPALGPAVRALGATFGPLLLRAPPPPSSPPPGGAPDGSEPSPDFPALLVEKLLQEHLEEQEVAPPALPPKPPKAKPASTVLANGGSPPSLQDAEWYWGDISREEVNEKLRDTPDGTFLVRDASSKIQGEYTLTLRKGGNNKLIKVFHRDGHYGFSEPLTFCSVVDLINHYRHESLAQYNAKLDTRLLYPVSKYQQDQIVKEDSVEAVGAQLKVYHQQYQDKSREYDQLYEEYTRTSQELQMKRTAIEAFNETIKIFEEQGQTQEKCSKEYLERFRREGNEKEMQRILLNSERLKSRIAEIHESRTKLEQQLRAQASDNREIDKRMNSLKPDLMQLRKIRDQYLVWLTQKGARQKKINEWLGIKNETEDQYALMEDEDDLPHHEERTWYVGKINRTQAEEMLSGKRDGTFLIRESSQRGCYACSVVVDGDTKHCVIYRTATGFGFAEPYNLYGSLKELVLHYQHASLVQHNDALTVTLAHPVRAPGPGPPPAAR
Chain of UniProt Q9NR22 (Q9NR22 whole entry, looked up): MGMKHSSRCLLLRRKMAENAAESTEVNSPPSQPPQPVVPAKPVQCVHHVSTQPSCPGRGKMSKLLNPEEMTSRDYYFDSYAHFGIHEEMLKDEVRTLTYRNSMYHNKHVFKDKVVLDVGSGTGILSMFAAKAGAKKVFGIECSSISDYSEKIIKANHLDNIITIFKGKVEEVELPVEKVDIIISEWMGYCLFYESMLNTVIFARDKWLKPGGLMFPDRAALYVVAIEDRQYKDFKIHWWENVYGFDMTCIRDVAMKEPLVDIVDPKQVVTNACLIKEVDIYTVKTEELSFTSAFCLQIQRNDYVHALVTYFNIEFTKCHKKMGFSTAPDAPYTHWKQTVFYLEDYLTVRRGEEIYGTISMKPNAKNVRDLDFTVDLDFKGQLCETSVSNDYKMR

log2 fold change, inactive:
PPP2R5C isoform 5 (UniProt Q13362) -0.056
PLXNB2 (UniProt O15031) 0.011
PRKCSH isoform 2 (UniProt P14314) 0.007
PCBP2 (UniProt H3BRU6) 0.13
PRMT8 (UniProt Q9NR22) 0.059
PDF (UniProt Q9HBH1) -0.012
PIP4K2B (UniProt P78356) 0.016
PUF60 (UniProt Q9UHX1) 0.002
PI4KA (UniProt P42356) 0.005
PRKAR2B (UniProt P31323) 0.01
PRKAB2 (UniProt O43741) 0.022
PTPN23 (UniProt Q9H3S7) -0.008
PSMB9 (UniProt P28065) -0.105
POLR2M (UniProt P0CAP2) 0.014
POGK (UniProt Q9P215) -0.035
POLD1 (UniProt P28340) 0.01
PDCD6IP (UniProt Q8WUM4) -0.003
PRKCB isoform 2 (UniProt P05771) 0.045
POLR2F (UniProt P61218) 0.077
PGPEP1 (UniProt Q9NXJ5) 0.021
PHKG2 (UniProt P15735) -0.074
PIK3R2 (UniProt O00459) -0.032
PGGT1B (UniProt P53609) -0.159
